Bioassay records: PubChem, several laboratories
PfHsp90 set2: growth inhibition of PfHsp90-expressing yeast, primary screen, antimalarial PfHsp90 inhibitor project, S. cerevisiae, BacTiter-Glo luminescence, single point, set 2; inhibition, % at 9.4 µM; 310,000 tested, 0.32% active; BacTiter-Glo ATP, 48 h; yeast lacking PDR1 and PDR3 efflux regulators;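 active = every replicate shows inhibition above about 80%, whatever the replicate mean, limit read from the data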;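 note: 0% = DMSO neutral controls and 100% = 20 µM radicicol positive controls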
NALP3 yeast inh: NALP3 inflammasome inhibitors in reconstituted yeast, primary screen, luminescence, uHTS | Yeast reconstituted NLRP3/ASC/caspase-1, beta-gal luminescence, 24 h | inhibition, % at 10 µM | 330,000 tested, 0.39% active | AID 2825, 2010;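 active = inhibition of 50% or more; inactive = inhibition below 50%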;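 note: plate controls were induced DMSO wells for no effect and uninduced yeast grown without galactose for full effect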
TIM10 inh: growth inhibitors of isogenic TIM10 control yeast, primary screen, counter-screen for tim10-1 yeast inhibitor project, luminescence, uHTS | 330,000 tested, 1.4% active | S. cerevisiae TIM10 strain growth, BacTiter-Glo luminescence, 24 h | AID 463195, 2010 | inhibition, % at 10 µM;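 active = inhibition of 40% or more at the single tested concentration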;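 note: wild-type TIM10 isogenic control strain grown at permissive 25 °C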
tim23-1 inh: growth inhibitors of tim23-1 mutant yeast, primary screen, luminescence, uHTS | S. cerevisiae tim23-1 growth, BacTiter-Glo luminescence, 24 h | inhibition, % at 20 µM | 330,000 tested, 1.3% active | AID 463212, 2010;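 active = growth inhibition of the mutant yeast at or above 50%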;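 note: temperature-sensitive mutant grown at 25 °C; plate controls were DMSO-treated mutant yeast for no effect and medium wells lacking yeast for full effect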
tim10-1 inh: growth inhibitors of tim10-1 mutant yeast, primary screen, luminescence, uHTS; inhibition, % at 20 µM; 330,000 tested, 2.2% active; S. cerevisiae tim10-1 ts strain growth, BacTiter-Glo, 24 h;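 active = inhibition of at least 40%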;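 note: mutant grown at 25 °C; 0% = DMSO wells with yeast and 100% = wells holding no yeast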
tim10-1 conf: growth inhibitors of tim10-1 mutant yeast, confirmation, single concentration, luminescence, S. cerevisiae. AID 463213, 2010. 7,400 tested, 56% active. shares compounds with tim10-1 inh. inhibition, % at 20 µM. S. cerevisiae tim10-1 ts strain growth, BacTiter-Glo, 24 h;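 active = inhibition of yeast growth at or above a set limit in either of two repeat tests at 20 µM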;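 note: tim10-1 mutant grown at permissive 25 °C to find synthetic lethal compounds; 0% = DMSO yeast wells and 100% = medium wells without yeast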
Numbers without * were called inactive; x = not tested or not shown. Shown are actives, neighbours in structure and some others; about 3.7% of the full set was active somewhere.

SMILES	PfHsp90 set2	NALP3 yeast inh	TIM10 inh	tim23-1 inh	tim10-1 inh	tim10-1 conf
CCOC(=O)/C(=C\c1ccc([N+](=O)[O-])o1)NC(=O)c1ccccc1	-27	7	34	44	47*	42*
CCc1ccc(/C=C/c2c([N+](=O)[O-])c(=O)n(C)c(=O)n2C)cc1	16	34	39	41	40*	35*
Cc1ccc(F)c([C@H]2C3C=CCC(c4ccccc4)C3C(=O)N2Cc2ccccc2)c1 (stereo not given in full)	14	7	4	6	44*	31*
N#CC1=C(SCC(=O)c2ccccc2)NC2=C(C(=O)CCC2)C1c1ccco1 (stereo not given)	0	14	21	-26	49*	17
O=C(Nc1ccc2oc(=O)ccc2c1)c1cc2ccccc2o1	-15	-16	12	19	4	x
C(=N\n1cnnc1)/c1cn(Cc2ccccc2)c2ccccc12	-15	18	25	27	49*	-21
CCCC(CCC)=NNC(=O)CN(Cc1ccccc1)S(=O)(=O)c1ccccc1	16	-1	7	7	27	x
O=C(Nc1nc(-c2ccc3c(c2)OCO3)cs1)C1COc2ccccc2O1 (stereo not given)	6	18	31	34	36	x
COc1cnc(-c2ccccn2)nc1Sc1ccccc1	-43	23	13	48	41*	43*
Cc1ccc(-c2nc(S(=O)(=O)c3ccccc3)c(SCC(=O)NCC3CCCO3)o2)cc1 (stereo not given)	14	1	22	14	9	x
Cc1cccc(NC(=S)Nc2cccc3ccccc23)c1	16	18	32	34	45*	29
CC(NC(=O)c1cnc2n(c1=O)CCS2)c1ccccc1 (stereo not given)	-13	-5	1	12	9	x
O=[N+]([O-])c1ccc(N=NNc2ccccc2)cc1	-3	-36	14	26	42*	34*
Cc1ccc2sc(N(CCCN(C)C)C(=O)c3ccc(S(=O)(=O)N(C)Cc4ccccc4)cc3)nc2c1C	15	38	29	12	54*	12
CC(C)Oc1ccc(/C=C(\C#N)C(=O)NC2CC2)cc1	1	26	-13	10	-6	x
CCN(CC)c1ccc(S(=O)(=O)N2CCOCC2)cc1NC(=O)CN1CCc2ccccc2C1	17	10	31	11	50*	10
COc1ccc(N=c2cc(-c3ccc(O)cc3)oc3ccccc23)cc1	-2	7	31	47	40	x
Cc1cccc(C)c1NC(=S)N(Cc1ccccc1)Cc1cccs1	-39	8	24	34	42*	39*
C=C(C)CC1Nc2ccccc2NC1CC(=C)C (stereo not given)	9	7	34	43	42*	41*
CCn1cnnc1SCC(=O)c1c(N)n(C2CC2)c(=O)[nH]c1=O	-4	16	-2	-6	-9	x
CN1CC(c2ccc(C#N)cc2)C2(COc3ccccc3C2=O)C12C(=O)Nc1ccccc12 (stereo not given)	2	0	38	48	40*	40*
Cc1cc(NC(=O)c2ccc(F)cc2)n(C)n1	-19	12	1	4	0	x
O=C(CSc1nnc2scc(-c3ccccc3)n12)c1ccc2c(c1)OCCO2	-19	-2	15	18	29	x
O=[N+]([O-])c1nn(-c2ccc(Cl)cc2)n(O)c1=NCc1cccnc1	1	-9	29	35	42*	30*
CC(=O)Nc1ccc(Br)cc1C(=O)C(=O)O	-2	6	-12	-8	-2	x
